According to the supplement of paper PMC11732987, “Enantioselective OTUD7B fragment discovery through chemoproteomics screening and high-throughput optimisation” (Communications Chemistry, 2025):

What was measured:
Assay in all cases: log2 ratio of Biotin-Ahx-Ub-VS probe labelling (fragment/DMSO); higher = less target engagement (more negative = stronger competition), active = hit call of the paper (q ≤ 0.05, log2 ratio ≤ -1)
Settings in all cases: compound concentration: 200 uM; treatment time: 3 h
[1] = molecular target: T1, USP42 (UniProt Q9H9J4)
T1 sequence (whole entry): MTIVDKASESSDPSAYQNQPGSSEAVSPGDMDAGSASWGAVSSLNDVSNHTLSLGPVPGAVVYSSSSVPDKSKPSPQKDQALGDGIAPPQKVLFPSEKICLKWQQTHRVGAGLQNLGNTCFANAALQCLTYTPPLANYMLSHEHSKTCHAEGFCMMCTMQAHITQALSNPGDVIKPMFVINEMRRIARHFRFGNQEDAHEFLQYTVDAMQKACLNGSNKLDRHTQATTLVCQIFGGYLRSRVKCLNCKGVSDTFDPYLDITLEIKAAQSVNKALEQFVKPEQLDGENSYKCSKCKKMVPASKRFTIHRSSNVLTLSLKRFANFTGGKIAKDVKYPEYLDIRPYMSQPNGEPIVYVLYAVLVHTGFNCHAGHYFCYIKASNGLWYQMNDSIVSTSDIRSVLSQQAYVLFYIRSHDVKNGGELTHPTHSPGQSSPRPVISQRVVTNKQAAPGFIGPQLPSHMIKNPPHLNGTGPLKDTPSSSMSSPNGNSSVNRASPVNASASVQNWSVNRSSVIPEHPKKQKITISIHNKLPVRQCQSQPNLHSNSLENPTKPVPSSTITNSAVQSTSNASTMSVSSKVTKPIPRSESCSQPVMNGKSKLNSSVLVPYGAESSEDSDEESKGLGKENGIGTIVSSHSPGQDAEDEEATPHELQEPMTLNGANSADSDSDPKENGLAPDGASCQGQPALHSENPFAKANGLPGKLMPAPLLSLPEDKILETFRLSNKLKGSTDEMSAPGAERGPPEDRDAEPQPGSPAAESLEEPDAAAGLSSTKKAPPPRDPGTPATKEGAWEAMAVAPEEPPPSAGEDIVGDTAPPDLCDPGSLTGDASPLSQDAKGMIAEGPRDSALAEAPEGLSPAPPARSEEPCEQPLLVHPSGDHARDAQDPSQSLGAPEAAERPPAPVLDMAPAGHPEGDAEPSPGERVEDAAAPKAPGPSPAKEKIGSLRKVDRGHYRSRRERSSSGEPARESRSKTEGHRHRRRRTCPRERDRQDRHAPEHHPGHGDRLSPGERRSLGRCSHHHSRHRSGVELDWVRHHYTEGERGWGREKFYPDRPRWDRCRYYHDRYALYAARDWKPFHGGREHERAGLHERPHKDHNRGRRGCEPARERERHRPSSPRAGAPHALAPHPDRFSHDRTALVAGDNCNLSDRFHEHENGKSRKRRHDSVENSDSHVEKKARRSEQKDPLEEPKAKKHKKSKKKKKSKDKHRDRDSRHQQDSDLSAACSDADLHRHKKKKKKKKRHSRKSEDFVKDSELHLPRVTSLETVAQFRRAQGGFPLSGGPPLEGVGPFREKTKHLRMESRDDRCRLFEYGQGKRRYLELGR
In short: (§1)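 Fragment (200 µM) or vehicle was incubated for 3 h with triplicate HEK293T lysate samples of 495 µg, which were then treated with Biotin-Ahx-Ub-VS at 0.5 µM final for 1 h. Labelled DUBs were enriched on NeutrAvidin, digested with LysC and trypsin, and analysed by diaPASEF LC-MS/MS. Values are average log2 fragment/vehicle ratios from an unpaired t-test on global-median-normalised Spectronaut label-free quantities, using proteins with ≥2 unique peptides.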

[2] = molecular target: USP46 (UniProt P62068)
Sequence of USP46 (P62068 whole entry): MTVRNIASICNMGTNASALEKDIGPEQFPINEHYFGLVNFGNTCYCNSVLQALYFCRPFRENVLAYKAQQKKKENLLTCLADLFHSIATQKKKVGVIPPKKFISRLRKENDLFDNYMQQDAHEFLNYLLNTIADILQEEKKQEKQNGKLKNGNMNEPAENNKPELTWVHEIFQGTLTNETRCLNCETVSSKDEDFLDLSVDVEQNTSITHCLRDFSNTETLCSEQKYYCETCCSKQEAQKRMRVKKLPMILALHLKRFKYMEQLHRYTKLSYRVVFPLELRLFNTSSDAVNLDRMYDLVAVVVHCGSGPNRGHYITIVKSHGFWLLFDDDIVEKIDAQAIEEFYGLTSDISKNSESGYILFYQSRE
In short: as §1

[3] = molecular target: T2, USP47 (UniProt Q96K76)
T2 sequence (whole entry): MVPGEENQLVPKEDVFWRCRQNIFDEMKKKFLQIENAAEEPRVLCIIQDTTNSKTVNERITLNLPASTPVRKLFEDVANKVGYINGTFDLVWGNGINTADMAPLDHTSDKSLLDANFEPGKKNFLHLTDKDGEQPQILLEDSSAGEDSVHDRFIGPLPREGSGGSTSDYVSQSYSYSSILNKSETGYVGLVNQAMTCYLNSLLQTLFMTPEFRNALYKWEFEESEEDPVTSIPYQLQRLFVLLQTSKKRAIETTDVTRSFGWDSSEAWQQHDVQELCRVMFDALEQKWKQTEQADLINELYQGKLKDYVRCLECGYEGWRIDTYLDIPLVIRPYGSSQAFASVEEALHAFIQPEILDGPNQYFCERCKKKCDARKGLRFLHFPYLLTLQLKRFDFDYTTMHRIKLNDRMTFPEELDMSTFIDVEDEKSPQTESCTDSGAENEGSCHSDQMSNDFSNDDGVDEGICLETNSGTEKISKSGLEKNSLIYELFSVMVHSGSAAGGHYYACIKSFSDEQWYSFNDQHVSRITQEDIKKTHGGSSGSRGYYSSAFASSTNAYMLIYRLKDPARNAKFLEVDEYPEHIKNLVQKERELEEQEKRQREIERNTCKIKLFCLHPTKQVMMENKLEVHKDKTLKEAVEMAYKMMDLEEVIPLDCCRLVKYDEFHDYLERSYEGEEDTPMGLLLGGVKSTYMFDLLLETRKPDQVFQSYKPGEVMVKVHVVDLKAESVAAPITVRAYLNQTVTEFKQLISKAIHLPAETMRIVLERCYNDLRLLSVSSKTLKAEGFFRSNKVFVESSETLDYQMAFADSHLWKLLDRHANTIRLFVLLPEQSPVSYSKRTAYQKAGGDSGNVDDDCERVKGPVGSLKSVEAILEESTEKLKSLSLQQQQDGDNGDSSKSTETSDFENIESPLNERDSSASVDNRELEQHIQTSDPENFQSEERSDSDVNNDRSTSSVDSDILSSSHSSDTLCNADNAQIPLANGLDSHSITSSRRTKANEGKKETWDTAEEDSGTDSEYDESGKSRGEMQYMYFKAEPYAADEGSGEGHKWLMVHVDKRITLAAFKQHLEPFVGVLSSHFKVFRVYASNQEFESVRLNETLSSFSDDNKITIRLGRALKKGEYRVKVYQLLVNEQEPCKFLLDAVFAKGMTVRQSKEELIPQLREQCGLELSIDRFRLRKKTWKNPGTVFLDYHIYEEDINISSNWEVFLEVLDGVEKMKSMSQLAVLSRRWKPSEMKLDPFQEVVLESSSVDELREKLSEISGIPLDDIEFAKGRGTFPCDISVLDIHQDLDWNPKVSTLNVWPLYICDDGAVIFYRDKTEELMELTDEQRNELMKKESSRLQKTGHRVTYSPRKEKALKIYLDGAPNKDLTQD
In short: as §1

[4] = molecular target: T3, USP48 (UniProt Q86UV5)
T3 sequence (whole entry): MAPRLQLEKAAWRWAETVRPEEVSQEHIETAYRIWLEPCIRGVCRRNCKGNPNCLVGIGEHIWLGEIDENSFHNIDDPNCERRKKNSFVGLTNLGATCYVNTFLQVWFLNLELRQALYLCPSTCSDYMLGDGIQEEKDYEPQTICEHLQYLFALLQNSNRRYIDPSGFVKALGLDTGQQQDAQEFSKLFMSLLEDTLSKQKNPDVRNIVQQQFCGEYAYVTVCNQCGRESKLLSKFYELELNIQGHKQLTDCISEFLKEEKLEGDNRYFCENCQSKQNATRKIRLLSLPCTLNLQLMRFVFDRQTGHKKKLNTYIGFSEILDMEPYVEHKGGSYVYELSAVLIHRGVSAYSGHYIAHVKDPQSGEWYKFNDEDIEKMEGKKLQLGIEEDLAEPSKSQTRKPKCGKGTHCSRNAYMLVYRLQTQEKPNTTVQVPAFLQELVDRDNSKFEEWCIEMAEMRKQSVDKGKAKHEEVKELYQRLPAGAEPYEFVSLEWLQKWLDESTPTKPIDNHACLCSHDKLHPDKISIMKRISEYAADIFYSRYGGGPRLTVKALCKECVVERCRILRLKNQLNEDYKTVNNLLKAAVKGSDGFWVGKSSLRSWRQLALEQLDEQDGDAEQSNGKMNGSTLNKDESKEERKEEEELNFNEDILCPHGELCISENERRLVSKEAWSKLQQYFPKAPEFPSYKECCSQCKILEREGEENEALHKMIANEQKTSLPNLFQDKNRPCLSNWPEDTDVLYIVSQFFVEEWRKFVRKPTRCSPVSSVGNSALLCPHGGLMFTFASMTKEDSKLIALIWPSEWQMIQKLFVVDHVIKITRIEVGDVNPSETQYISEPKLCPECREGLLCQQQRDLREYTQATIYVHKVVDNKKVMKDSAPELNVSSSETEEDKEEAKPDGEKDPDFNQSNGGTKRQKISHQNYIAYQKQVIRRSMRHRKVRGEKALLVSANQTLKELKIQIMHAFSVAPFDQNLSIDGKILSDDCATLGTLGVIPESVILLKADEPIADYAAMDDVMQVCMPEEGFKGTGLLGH
In short: as §1

[5] = molecular target: T4, USP5 (UniProt P45974)
T4 sequence (whole entry): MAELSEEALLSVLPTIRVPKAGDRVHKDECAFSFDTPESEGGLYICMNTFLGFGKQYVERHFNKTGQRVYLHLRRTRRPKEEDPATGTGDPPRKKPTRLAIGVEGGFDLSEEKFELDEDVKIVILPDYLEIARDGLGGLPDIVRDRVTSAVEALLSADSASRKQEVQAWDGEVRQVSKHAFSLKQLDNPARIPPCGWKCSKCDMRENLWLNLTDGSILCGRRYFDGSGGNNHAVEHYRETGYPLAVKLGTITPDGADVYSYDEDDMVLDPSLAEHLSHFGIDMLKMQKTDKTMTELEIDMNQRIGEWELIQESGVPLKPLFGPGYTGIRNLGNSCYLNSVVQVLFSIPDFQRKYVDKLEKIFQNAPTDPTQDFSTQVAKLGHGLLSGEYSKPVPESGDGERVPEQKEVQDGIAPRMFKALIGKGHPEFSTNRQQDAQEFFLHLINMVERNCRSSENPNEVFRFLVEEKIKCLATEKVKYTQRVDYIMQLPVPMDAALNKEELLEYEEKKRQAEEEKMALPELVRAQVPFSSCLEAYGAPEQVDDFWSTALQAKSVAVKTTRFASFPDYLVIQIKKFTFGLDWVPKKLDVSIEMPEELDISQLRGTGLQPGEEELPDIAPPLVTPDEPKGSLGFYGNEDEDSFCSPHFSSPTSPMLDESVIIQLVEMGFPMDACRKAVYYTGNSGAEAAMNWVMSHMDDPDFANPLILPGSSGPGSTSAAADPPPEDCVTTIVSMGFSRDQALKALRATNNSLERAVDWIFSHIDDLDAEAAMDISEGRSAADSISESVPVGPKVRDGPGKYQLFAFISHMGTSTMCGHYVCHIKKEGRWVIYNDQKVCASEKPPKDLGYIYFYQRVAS
In short: as §1

[6] = molecular target: USP54 (UniProt Q70EL1)
In short: as §1

[7] = molecular target: USP7 (UniProt Q93009)
Sequence of USP7 (Q93009 whole entry, looked up): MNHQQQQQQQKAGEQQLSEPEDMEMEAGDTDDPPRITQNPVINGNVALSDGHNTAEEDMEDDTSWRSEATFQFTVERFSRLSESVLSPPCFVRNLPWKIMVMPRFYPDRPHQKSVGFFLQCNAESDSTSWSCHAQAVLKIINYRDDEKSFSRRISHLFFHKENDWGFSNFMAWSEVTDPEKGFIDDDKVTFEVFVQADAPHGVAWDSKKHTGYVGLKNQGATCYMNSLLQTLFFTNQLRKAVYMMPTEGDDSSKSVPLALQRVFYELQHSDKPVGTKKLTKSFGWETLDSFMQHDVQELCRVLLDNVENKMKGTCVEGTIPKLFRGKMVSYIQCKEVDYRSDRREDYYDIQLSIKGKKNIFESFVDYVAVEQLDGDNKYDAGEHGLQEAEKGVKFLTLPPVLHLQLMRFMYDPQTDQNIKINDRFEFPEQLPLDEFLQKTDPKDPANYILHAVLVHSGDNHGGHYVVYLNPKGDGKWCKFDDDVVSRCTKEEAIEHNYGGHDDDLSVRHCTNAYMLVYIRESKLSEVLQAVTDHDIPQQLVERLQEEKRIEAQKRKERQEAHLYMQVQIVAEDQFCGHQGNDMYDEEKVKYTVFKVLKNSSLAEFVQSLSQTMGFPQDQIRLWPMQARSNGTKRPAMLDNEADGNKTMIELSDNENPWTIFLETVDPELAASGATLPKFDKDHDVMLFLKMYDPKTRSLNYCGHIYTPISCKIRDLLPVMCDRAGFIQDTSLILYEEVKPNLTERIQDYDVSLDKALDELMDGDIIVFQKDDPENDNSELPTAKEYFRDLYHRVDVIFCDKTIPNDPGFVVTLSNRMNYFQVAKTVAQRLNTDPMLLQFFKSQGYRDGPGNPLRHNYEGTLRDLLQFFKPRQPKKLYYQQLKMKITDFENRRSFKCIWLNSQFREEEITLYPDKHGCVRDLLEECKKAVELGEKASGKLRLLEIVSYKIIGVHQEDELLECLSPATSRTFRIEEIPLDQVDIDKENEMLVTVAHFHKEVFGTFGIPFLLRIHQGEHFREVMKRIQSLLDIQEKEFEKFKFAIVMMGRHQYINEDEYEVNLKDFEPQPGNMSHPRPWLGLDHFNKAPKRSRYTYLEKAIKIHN
In short: as §1

[8] = molecular target: T5, USP8 (UniProt P40818)
T5 sequence (whole entry): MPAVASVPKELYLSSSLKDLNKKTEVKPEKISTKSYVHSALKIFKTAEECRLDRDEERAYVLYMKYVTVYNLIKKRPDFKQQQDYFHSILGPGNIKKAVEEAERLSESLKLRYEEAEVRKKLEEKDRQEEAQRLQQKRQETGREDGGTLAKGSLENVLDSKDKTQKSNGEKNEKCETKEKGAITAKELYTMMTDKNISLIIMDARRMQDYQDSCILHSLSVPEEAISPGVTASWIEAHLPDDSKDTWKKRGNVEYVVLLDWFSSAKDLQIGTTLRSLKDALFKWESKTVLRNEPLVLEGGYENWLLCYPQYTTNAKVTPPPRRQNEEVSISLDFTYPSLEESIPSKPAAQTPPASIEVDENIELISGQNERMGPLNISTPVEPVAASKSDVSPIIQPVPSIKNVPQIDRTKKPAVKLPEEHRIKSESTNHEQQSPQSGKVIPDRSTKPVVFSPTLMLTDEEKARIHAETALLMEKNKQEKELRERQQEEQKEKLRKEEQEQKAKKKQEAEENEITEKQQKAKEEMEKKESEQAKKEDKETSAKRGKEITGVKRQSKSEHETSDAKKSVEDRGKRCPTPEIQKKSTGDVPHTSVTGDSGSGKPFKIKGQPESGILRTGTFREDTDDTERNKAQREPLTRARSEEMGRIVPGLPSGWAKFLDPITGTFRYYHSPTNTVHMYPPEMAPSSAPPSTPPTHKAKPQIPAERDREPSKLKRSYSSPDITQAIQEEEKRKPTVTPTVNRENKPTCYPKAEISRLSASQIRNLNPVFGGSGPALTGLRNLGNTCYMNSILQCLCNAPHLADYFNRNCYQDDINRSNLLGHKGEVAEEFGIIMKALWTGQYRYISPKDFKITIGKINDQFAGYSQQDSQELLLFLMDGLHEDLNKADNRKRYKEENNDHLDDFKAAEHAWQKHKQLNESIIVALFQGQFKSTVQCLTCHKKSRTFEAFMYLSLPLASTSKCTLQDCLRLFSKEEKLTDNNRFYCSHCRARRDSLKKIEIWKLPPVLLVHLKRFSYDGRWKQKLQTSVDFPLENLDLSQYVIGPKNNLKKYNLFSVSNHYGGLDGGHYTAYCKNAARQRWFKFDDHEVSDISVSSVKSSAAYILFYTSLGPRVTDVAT
In short: as §1

[9] = molecular target: USP9X (UniProt Q93008)
Sequence of USP9X (Q93008 whole entry): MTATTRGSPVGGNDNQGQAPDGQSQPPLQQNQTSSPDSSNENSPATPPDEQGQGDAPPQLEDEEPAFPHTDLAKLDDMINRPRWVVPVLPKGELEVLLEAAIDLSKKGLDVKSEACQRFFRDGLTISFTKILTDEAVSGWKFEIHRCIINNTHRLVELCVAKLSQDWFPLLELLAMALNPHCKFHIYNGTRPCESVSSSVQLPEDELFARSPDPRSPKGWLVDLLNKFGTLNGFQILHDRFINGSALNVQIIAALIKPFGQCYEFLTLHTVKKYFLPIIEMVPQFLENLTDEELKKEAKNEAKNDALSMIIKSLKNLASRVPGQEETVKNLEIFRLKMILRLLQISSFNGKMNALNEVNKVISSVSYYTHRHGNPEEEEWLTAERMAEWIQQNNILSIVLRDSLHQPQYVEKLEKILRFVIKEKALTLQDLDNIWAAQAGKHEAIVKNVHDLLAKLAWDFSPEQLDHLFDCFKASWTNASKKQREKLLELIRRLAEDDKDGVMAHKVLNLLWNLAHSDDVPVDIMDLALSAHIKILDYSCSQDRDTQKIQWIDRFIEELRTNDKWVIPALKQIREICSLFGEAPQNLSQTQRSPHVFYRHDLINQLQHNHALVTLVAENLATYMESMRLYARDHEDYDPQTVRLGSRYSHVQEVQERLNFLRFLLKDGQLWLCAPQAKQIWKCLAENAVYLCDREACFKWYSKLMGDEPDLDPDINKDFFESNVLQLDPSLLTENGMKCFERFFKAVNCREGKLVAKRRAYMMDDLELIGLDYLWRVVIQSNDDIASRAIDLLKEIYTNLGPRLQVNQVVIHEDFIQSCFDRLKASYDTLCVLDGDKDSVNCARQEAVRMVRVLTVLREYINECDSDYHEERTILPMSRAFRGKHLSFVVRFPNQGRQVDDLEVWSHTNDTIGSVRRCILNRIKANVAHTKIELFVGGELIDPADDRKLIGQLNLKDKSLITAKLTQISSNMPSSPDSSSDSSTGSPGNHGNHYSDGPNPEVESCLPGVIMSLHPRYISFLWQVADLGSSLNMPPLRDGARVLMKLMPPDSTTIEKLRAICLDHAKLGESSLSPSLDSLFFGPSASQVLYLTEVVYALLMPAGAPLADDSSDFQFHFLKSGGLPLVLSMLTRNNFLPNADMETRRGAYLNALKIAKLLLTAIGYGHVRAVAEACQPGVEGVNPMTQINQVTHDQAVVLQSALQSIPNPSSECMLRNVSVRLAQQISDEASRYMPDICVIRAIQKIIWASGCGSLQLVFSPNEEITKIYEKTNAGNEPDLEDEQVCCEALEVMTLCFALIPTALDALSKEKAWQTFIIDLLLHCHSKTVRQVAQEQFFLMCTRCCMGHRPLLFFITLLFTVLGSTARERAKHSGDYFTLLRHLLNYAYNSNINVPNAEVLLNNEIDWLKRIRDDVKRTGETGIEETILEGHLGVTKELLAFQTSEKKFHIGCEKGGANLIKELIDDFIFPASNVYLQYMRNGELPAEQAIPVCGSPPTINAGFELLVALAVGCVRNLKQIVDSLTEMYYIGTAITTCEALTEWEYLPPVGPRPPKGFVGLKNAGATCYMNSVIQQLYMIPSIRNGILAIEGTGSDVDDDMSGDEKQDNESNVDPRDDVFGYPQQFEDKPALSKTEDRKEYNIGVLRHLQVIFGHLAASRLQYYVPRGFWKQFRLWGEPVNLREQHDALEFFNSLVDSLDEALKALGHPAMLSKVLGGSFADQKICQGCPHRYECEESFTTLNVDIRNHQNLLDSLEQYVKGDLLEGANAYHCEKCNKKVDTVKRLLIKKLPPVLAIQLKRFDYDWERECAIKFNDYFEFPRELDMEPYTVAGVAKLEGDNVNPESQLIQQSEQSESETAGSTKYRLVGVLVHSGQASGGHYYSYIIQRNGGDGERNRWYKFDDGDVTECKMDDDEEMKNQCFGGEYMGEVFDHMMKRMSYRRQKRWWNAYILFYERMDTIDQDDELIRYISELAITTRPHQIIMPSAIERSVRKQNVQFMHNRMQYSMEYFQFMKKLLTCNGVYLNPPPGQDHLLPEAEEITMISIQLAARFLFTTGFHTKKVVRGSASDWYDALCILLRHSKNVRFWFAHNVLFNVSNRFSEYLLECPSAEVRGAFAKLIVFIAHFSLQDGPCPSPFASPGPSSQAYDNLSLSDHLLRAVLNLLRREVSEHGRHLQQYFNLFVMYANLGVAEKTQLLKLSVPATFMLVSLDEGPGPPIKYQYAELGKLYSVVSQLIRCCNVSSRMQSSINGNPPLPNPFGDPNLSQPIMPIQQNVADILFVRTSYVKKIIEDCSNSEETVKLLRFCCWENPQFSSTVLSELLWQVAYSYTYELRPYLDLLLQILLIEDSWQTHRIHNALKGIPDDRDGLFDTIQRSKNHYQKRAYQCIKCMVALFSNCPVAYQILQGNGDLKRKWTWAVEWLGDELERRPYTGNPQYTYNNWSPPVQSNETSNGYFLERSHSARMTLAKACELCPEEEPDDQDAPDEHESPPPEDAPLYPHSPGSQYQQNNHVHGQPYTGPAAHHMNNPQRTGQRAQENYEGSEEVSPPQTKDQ
In short: as §1

[10] = molecular target: UniProt O00487
Sequence of UniProt O00487 (O00487 whole entry): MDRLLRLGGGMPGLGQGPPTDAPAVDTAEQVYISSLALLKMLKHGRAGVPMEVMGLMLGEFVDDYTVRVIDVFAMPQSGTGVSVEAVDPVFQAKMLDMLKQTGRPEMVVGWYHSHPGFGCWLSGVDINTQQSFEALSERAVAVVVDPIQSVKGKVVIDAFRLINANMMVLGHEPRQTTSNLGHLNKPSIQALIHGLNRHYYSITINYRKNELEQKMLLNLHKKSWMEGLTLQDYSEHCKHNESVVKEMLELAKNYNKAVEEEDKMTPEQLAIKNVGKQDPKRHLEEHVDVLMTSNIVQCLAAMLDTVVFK
In short: as §1

Measured: log2 ratio of Biotin-Ahx-Ub-VS probe labelling

CN(C)C(=O)c1ccc(CNC(=O)CCl)cc1
inactive: [1] -0.0843 | [2] 0.181 | [3] 0.119 | [4] 0.0435 | [5] 0.373 | [6] 0.152 | [7] 0.103 | [8] -0.341 | [9] 0.002 | [10] -0.101
